“And” between values parts separate entries of the source, which are not always exact repeats. Identical values can stand only once. Records with an inconclusive call do not appear. Where a call stands in place of a potency, no number is given. Values without a mark were called inactive. The source made the active and inactive calls. Calls follow the shape of the dose curve; as a rule, active = well fitted curve in the direction sought with a large enough effect; inconclusive = small, poorly fitted or top-dose-only effect, or another doubt; inactive = no such curve, though single readings can be large; an effect the other way counts as inactive or inconclusive.
Legend:
[1] = target: Cellular tumor antigen p53 (Homo sapiens) (UniProt P04637); test: Primary qHTS for small molecule compounds that upregulate eGFP-tagged delta133p53alpha (in N-terminal) cells. (AID 2060322); details: NCI-H358 eGFP-delta133p53alpha fluorescence, 24 h; activation: stronger effect = higher value; also: nearly all actives have a fitted effect of over 75% in size; also: potency is read from the fitted curve at half-maximal effect; as to activation: series mostly up to about 56 µM
Sequence of Cellular tumor antigen p53 (Homo sapiens) (P04637 whole entry, looked up): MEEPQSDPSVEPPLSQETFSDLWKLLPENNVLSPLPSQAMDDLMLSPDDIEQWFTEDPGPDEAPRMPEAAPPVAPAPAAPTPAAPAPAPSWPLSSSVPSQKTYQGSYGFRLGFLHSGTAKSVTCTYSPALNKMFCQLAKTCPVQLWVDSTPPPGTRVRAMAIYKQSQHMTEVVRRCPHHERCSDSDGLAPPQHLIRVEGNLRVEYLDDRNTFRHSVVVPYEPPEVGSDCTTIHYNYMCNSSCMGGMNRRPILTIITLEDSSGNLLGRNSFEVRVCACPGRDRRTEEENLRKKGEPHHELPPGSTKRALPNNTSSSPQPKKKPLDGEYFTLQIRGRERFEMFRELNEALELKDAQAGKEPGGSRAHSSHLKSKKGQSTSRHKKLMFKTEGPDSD
Summary of the method: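 NCI-H358 cells pre-induced 24 h with 10 ng/ml doxycycline to express N-terminal eGFP-delta133p53alpha, then dosed 24 h at 37C without doxycycline; fixed, Hoechst-stained, GFP intensity by laser scanning cytometry, normalized to DMSO (0%) and 57.5 uM 5-azacytidine (100%).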

[2] = target: Aldehyde dehydrogenase, mitochondrial (Homo sapiens) (UniProt P05091); test: qHTS for Inhibitors of the Aldehyde Dehydrogenase Family (ALDH2) Primary screen (AID 2061308); also: nearly all actives have a fitted effect of over 55% in size
[3] = target: Retinaldehyde dehydrogenase 3 (Homo sapiens) (UniProt P47895); test: qHTS for Inhibitors of the Aldehyde Dehydrogenase Family (ALDH1A3) Primary screen (AID 2061315)

Compound | Potency [1] | Potency [2] | Potency [3] | activation [1]
C=C1C(=O)O[C@@H]2C3=C(C)CCC[C@]3(C)CC[C@@]12O | 16.9 µM (active) | inactive | inactive | 
COC(=O)C1=CO[C@@H](O[C@@H]2O[C@H](CO)[C@@H](O)[C@H](O)[C@H]2O)[C@H]2[C@@H]1C=C[C@]21C=C([C@H](C)OC(=O)/C=C/c2ccc(O[C@@H]3O[C@H](CO)[C@@H](O)[C@H](O)[C@H]3O)cc2)C(=O)O1 |  | inactive | inactive | -1.79%
CC(C)CC(=O)OC[C@H]1O[C@@](COC(=O)CC(C)C)(O[C@H]2O[C@H](CO)[C@@H](O)[C@H](O)[C@H]2OC(=O)CC(C)C)[C@@H](OC(=O)CC(C)C)[C@@H]1O |  | inactive | inactive | -7.14%
C[C@@H]1CC[C@]2(C(=O)O)CC[C@]3(C)C(=CCC4[C@]5(C)C(CC[C@]43C)C(C)(C)[C@@H](O)[C@H](O)[C@@H]5O)C2[C@]1(C)O (stereo not given in full) |  | inactive | inactive | -4.46%
CC12CCC3c4ccc(O)cc4CCC3C1CC(OC1OC(C(=O)O)C(O)C(O)C1O)C2O (stereo not given) |  | inactive | inactive | -10.3%
C=C(C(=O)OC)C1C(O)CC2(C)C(=O)CCC(O)(CO)C2C1O (stereo not given) |  | inactive | inactive | -14.3%
COc1cc(O)cc(C)c1C(=O)O[C@@H]1[C@H](O)[C@@H](CO)O[C@H]1n1ccc(=O)[nH]c1=O |  | inactive | inactive | 11.5%
Cc1cccc(C)c1-n1c(=O)c2cnc(Nc3ccc(N4CCN(C)CC4)cc3)nc2n2c3ccccc3nc12 | 30.1 µM (active) | inactive | inactive | 
COC(=O)C1=CO[C@@H](O[C@@H]2O[C@H](CO)[C@@H](O)[C@H](O)[C@H]2O)/C(=C\CO)[C@@H]1CC(=O)OCCc1ccc(O)cc1 |  | inactive | inactive | -20.6%
Nc1nc(NC2CC2)cc(-c2cccc(Cl)c2Cl)n1 | 6.01 µM (active) | inactive | inactive | 
O=C1NC2CCCCN2C12CCN(CCCN1c3ccccc3CCc3ccc(Cl)cc31)CC2 (stereo not given) | 13.5 µM (active) | inactive | inactive | 
COc1c(C)c2c(c(O)c1C/C=C(\C)CC/C=C(\C)CCC(=O)O)C(=O)OC2 |  | inactive | inactive | 6.11%
Cc1ccc(S(=O)(=O)NCc2ccc(C(=O)NCCN(Cc3ccccc3)C(C)C)cc2)cc1 |  | inactive | inactive | 3.67%
CC(C)C1=CCC(C)(O)C(OC2OC(CO)C(O)C(O)C2O)C1 (stereo not given) |  | inactive | inactive | -17.6%
CNS(=O)(=O)c1ccccc1Nc1nc(Nc2ccc(N3CCN(C)CC3)cc2OC)ncc1Cl | 21.3 µM (active) | inactive | inactive | 
CCCOC(c1cc2nccc(C(=O)O)c2[nH]1)c1ccccc1Cl (stereo not given) |  | inactive | inactive | 0.333%
CC(=O)OCC(Cc1ccccc1)NC(=O)C(Cc1ccccc1)NC(=O)c1ccccc1 (stereo not given) |  | inactive | inactive | -13%
CC1CCCC2OC2C(=O)c2c(O)cc(O)cc2CC(=O)O1 (stereo not given) |  | inactive | inactive | 16%
COc1ccc([C@H]2Cc3cccc(O)c3C(=O)O2)cc1OC |  | inactive | inactive | 6.87%
CCCCS(=O)(=O)N[C@@H](Cc1ccc(OCCCCC2CCNCC2)cc1)C(=O)O |  | inactive | inactive | -22% and 10.3%

Reference: PubChem BioAssay (NCATS)
